# Assay results as given in article PMC4053984, “DNA binding specificities of the long zinc-finger recombination protein PRDM9”.
# Biological target: PRDM9Cst (Mus musculus (CAST/EiJ))
# Experiment: competition EMSA; competition against biotin-labeled 75-bp Hlx1 B6 oligo; 10 mM Tris pH 7.5, 50 mM KCl, 1 mM DTT, 50 ng/ul poly(dI/dC), 0.05% NP-40, crude E. coli extract 3 ul in 20 ul; 1 h with unlabeled competitor, then 4 h with biotin-labeled 75-bp Hlx1; temperature not stated; high values mean tight binding
# Details: tags: N-terminal His tag (pBAD/HisB); dsDNA, one strand shown
# Sequence of PRDM9Cst (Mus musculus (CAST/EiJ)) (chain, as listed by the source): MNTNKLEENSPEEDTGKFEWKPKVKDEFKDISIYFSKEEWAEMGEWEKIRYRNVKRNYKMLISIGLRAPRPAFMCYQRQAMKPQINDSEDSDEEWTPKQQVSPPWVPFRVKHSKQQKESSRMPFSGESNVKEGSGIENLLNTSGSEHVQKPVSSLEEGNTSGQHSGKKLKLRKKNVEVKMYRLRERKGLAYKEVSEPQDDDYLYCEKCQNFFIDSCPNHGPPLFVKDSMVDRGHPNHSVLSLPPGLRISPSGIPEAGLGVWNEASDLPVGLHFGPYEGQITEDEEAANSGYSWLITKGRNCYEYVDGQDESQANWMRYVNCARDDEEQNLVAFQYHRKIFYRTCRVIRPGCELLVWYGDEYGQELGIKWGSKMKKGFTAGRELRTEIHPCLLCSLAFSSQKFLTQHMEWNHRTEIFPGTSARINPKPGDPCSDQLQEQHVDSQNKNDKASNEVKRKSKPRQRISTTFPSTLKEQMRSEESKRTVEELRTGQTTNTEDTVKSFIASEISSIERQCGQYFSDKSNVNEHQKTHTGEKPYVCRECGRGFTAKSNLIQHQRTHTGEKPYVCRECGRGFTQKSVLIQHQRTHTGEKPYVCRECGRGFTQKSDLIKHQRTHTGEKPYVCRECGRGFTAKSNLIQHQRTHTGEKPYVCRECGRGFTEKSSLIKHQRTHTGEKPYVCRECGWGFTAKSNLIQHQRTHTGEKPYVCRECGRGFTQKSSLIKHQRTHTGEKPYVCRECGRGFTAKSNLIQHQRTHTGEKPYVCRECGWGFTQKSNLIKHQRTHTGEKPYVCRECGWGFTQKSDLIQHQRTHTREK
sequence,measurement,value
ATAGTGTGCAGACTTGGACCCTGCCCTTTCTGT,binding signal,"0.09 Bmut (0 = wild type, -1 = scrambled)"
ATGGTGTGCAGACTTGGACCCTGCCCTTTCTTT,binding signal,"0 Bmut (0 = wild type, -1 = scrambled)"
ATTGTGTGCAGACTTGGACCCTGCCCTTTCTTT,binding signal,"-0.1 Bmut (0 = wild type, -1 = scrambled)"
ATAGTGTGCAGACTTGGACCCTGCCTTTTCTTT,binding signal,"0.15 Bmut (0 = wild type, -1 = scrambled)"
ATAGTGTGCAGACTTAGACCCTGCCCTTTCTTT,binding signal,"-0.1 Bmut (0 = wild type, -1 = scrambled)"
ATAGTGTGCAGATTTGGACCCTGCCCTTTCTTT,binding signal,"0.1 Bmut (0 = wild type, -1 = scrambled)"
ATAGTGTGCAGACTTCGACCCTGCCCTTTCTTT,binding signal,"-0.2 Bmut (0 = wild type, -1 = scrambled)"
ATAGTGTGCAGACTTGGACCCTGCCCCTTCTTT,binding signal,"0.19 Bmut (0 = wild type, -1 = scrambled)"
ATAATGTGCAGACTTGGACCCTGCCCTTTCTTT,binding signal,"-0.4 Bmut (0 = wild type, -1 = scrambled)"
ATAGTGTGCAGACTTGGACCCTGCCCTTGCTTT,binding signal,"-0 Bmut (0 = wild type, -1 = scrambled)"
ATAGTGTGCAGTCTTGGACCCTGCCCTTTCTTT,binding signal,"-0.2 Bmut (0 = wild type, -1 = scrambled)"
ATAGTGTGCAGACTTGGACACTGCCCTTTCTTT,binding signal,"-0 Bmut (0 = wild type, -1 = scrambled)"
ACAGTGTGCAGACTTGGACCCTGCCCTTTCTTT,binding signal,"-0.1 Bmut (0 = wild type, -1 = scrambled)"
ATAGTGTGCAGACTTGGACCCTGCTCTTTCTTT,binding signal,"-0.2 Bmut (0 = wild type, -1 = scrambled)"
ATAGTGTGGAGACTTGGACCCTGCCCTTTCTTT,binding signal,"0.1 Bmut (0 = wild type, -1 = scrambled)"
ATAGTGTGAAGACTTGGACCCTGCCCTTTCTTT,binding signal,"-0.1 Bmut (0 = wild type, -1 = scrambled)"
ATAGTGTGCAGACTTGGACCATGCCCTTTCTTT,binding signal,"0.07 Bmut (0 = wild type, -1 = scrambled)"
ATAGTGTGCAGACTTGGACCCTGCCGTTTCTTT,binding signal,"0.04 Bmut (0 = wild type, -1 = scrambled)"
ATAGTCTGCAGACTTGGACCCTGCCCTTTCTTT,binding signal,"0.1 Bmut (0 = wild type, -1 = scrambled)"
GTAGTGTGCAGACTTGGACCCTGCCCTTTCTTT,binding signal,"0 Bmut (0 = wild type, -1 = scrambled)"
ATAGAGTGCAGACTTGGACCCTGCCCTTTCTTT,binding signal,"0 Bmut (0 = wild type, -1 = scrambled)"
ATAGTGTGCAGACTTGGACCGTGCCCTTTCTTT,binding signal,"0.06 Bmut (0 = wild type, -1 = scrambled)"
